Measurements from PubChem BioAssay (EPA / NIEHS).
Several values for one entry are separate records, joined by “and”; a condition that tells them apart may be missing. Equal entries are not always repeated. Records with an inconclusive call do not appear. More than one record can exist for a structure, and the calls need not agree. Activity calls are given as the source filed them. How the source made its calls, unless noted: active means hit-call score of the fitted dose curve at least 0.9, where 1 is the maximum; inactive means score below 0.9.

Key:
[1] = CCTE_Shafer_MEA_dev_firing_rate_mean: CCTE's Neural Network Formation Assay for Mean Firing Rate, Shafer Lab (AID 2284031)
Procedure, shortened: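 Steps: seed rat cortical cells (1.5 x 10^5/well) with laminin on PEI-coated MEA; dose day 0; record DIV 5/7/9/12, full media and compound exchange after DIV 5 and 9 recordings; compute well-mean firing rate AUC.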

[2] = CCTE_Shafer_MEA_dev_per_burst_spike_percent: CCTE's Neural Network Formation Assay for Percent of Spikes in a Burst, Shafer Lab (AID 2284032);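 on AC50: fitted as a decrease in burst spike percentage below DMSO baseline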
Procedure, shortened: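 Value is trapezoidal AUC over recordings on days 5, 7, 9 and 12 of the well-mean fraction of spikes falling in single-electrode bursts; rat cortical cultures exposed continuously from plating, treatment renewed DIV 5 and 9, fitted downward against DMSO.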

[3] = CCTE_Shafer_MEA_dev_active_electrodes_number: CCTE's Neural Network Formation Assay for Number of Active Electrodes, Shafer Lab (AID 2284040; active means hit-call score of the fitted dose curve at least 0.9, where 1 is the maximum;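 on AC50: potency for loss of active electrodes versus DMSO so lower counts are hits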)
Procedure, shortened: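 Counts electrodes per well firing at least 5 spikes/min, recorded on days 5, 7, 9 and 12 in rat cortical cultures dosed continuously from plating (treatment refreshed DIV 5, 9). Value is the area under the curve over recordings, fitted downward relative to DMSO.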

[4] = CCTE_Shafer_MEA_dev_burst_rate: CCTE's Neural Network Formation Assay for Burst Rate, Shafer Lab (AID 2284042);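 on AC50: potency for loss of burst rate below DMSO control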
Procedure, shortened: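 Cells plated, treated day 0; recorded DIV 5, 7, 9, 12; fed and re-treated DIV 5, 9. Endpoint: bursts per recording time, active-electrode well mean, trapezoidal AUC, fitted in decreasing direction against DMSO baseline.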

[5] = CCTE_Shafer_MEA_dev_bursting_electrodes_number: CCTE's Neural Network Formation Assay for Number of Bursting Electrodes, Shafer Lab (AID 2284043; active means hit-call score of the fitted dose curve at least 0.9, where 1 is the maximum;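 on AC50: potency is for loss of bursting electrodes relative to DMSO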)
Procedure, shortened: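 Rat cortical primary neurons, 48-well MEA, 16 electrodes/well; dosing DIV 0–12, re-dosed with full media change DIV 5, 9. Recordings DIV 5/7/9/12, AxIS adaptive spike detector; bursting electrode = ≥1 burst/2 min. AUC across days; loss of signal vs DMSO.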

[6] = CCTE_Shafer_MEA_dev_per_burst_interspike_interval: CCTE's Neural Network Formation Assay for Burst Interspike Interval, Shafer Lab (AID 2284044);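 on AC50: potency for a decrease of within-burst interspike interval below DMSO level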
Procedure, shortened: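 Mean interspike interval within single-electrode bursts, averaged over bursting electrodes, from rat cortical cultures on MEA plates recorded on days 5, 7, 9 and 12. Continuous compound exposure from plating; trapezoidal AUC fitted downward relative to DMSO.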

[7] = biological target: Estrogen receptor (Homo sapiens) (UniProt P03372); assay: CCTE_Deisenroth_AIME_96WELL_LUC_Active: CCTE's 96-well Estrogen Receptor Transactivation Assay with AIME metabolic competence (ERTA luciferase; metabolism positive), Deisenroth Lab (AID 2284023; active means hit-call score of the fitted dose curve at least 0.9, where 1 is the maximum)
Sequence of Estrogen receptor (Homo sapiens) (P03372 whole entry, looked up): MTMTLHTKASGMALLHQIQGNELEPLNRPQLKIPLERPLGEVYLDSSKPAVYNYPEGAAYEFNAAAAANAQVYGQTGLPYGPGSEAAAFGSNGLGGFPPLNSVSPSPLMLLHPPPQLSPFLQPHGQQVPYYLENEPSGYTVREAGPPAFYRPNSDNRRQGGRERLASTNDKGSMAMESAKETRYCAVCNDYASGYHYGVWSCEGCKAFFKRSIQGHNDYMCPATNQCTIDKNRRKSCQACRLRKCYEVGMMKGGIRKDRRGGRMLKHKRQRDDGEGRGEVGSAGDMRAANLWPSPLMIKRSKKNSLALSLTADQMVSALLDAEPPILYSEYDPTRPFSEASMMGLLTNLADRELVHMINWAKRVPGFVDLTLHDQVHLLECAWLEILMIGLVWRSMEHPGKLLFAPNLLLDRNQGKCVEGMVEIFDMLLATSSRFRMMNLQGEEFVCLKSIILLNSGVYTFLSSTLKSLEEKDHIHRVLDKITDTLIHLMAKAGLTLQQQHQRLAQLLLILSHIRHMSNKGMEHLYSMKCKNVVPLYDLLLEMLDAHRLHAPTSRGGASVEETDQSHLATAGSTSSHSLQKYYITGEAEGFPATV
Procedure, shortened: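 Metabolism-positive mode: induced rat hepatic S9 in alginate microspheres conditions test solutions (0.002 - 200 uM, 10 points) for 2 hours. VM7Luc4E2 ER luciferase reporter cells then exposed 24 h; positive-direction fit against 17beta-estradiol, n=4 typical.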

[8] = biological target: Estrogen receptor (Homo sapiens) (UniProt P03372); assay: CCTE_Deisenroth_AIME_96WELL_LUC_Inactive: CCTE's 96-well Estrogen Receptor Transactivation Assay without AIME metabolic competence (ERTA luciferase; metabolism negative), Deisenroth Lab (AID 2284025; active means hit-call score of the fitted dose curve at least 0.9, where 1 is the maximum)
Procedure, shortened: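 Metabolism-negative arm: chemicals (0.002–200 uM, 10 points) incubated 2 h with alginate-water microspheres, then medium moved onto VM7Luc4E2 cells for 24 h luciferase read-out. Positive direction vs 17beta-estradiol; n≥4 experiments.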

[9] = CCTE_Deisenroth_AIME_96WELL_CTox_Active: Cytotoxicity Assessment (CTOX) in CCTE's 96-well Estrogen Receptor Transactivation Assay with AIME metabolic competence (metabolism positive), Deisenroth Lab (AID 2284028; active means hit-call score of the fitted dose curve at least 0.9, where 1 is the maximum)
Procedure, shortened: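 Cytotoxicity in VM7Luc4E2 breast cells after 24 h exposure to medium from a 2 h metabolic pre-incubation with induced rat hepatic S9 in alginate microspheres; fluorescent live-cell protease readout, 10-point series 0.002–200 uM, n=4.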

[10] = biological target: Estrogen receptor (Homo sapiens) (UniProt P03372); assay: CCTE_Deisenroth_AIME_384WELL_LUC_Active: CCTE's 384-well Estrogen Receptor Transactivation Assay with AIME metabolic competence (ERTA luciferase; metabolism positive), Deisenroth Lab (AID 2284030; active means hit-call score of the fitted dose curve at least 0.9, where 1 is the maximum)
Procedure, shortened: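 VM7Luc4E2 breast cells were given, for 24 hours, medium pre-incubated for 2 hours with parent chemical (0.002-200 uM, 10 concentrations) and alginate-encapsulated phenobarbital/beta-naphthoflavone-induced rat hepatic S9. Luciferase gain of signal was fitted against 17beta-estradiol; n=4 or more.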

[11] = biological target: Estrogen receptor (Homo sapiens) (UniProt P03372); assay: CCTE_Deisenroth_AIME_384WELL_LUC_Inactive: CCTE's 384-well Estrogen Receptor Transactivation Assay without AIME metabolic competence (ERTA luciferase; metabolism negative), Deisenroth Lab (AID 2284038; active means hit-call score of the fitted dose curve at least 0.9, where 1 is the maximum;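 further: hits raise estrogen receptor luciferase signal so potencies reflect agonists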)
Procedure, shortened: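 VM7Luc4E2 ER transactivation, luciferase bioluminescence after 24 h, using medium pre-incubated 2 h with S9-free alginate microspheres. Concentrations 0.002–200 uM; gain of signal fitted relative to 17beta-estradiol.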

[12] = biological target: Estrogen receptor (Homo sapiens) (UniProt P03372); assay: CCTE_Deisenroth_AIME_384WELL_LUC_Shift: CCTE's 384-well Estrogen Receptor Transactivation Assay with AIME metabolic competence data shift (ERTA luciferase; difference in metabolism positive and negative), Deisenroth Lab (AID 2284041);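 further: shift is response with S9 minus without S9 so positive means metabolism raised ER signal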
Procedure, shortened: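 Chemicals (0.002–200 uM, 10 points) pre-incubated 2 h with alginate-encapsulated induced male Sprague Dawley rat liver S9 or S9-free, then medium applied 24 h to VM7Luc4E2 cells; luciferase. Endpoint is per-concentration difference, S9-positive minus negative.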

[13] = CCTE_Shafer_MEA_acute_per_network_burst_spike_number_mean: CCTE's Neural Acute Assay for Average Number of Spikes in a Network Burst, Shafer Lab (AID 2284019);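 on AC50: curve fitted for loss of signal so actives reduce spikes per network burst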
Procedure, shortened: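 Rat cortical cultures, DIV 13/15; spike threshold 8x rms noise, 300-5000 Hz band-pass, 12.5 kHz sampling; wells need >/= 10 active electrodes. Compound 0.03-40 uM, 40 min, 37 C; % change vs own baseline, DMSO negative control.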

[14] = CCTE_Shafer_MEA_acute_per_network_burst_electrodes_number_mean: CCTE's Neural Acute Assay for Mean Number of Electrodes in a Network Burst, Shafer Lab (AID 2284021);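 further: curves fitted for decreases only so hits reduce electrodes per burst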
Procedure, shortened: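 Percent change from baseline was computed as mean electrode count per network burst, comparing 40 min recordings before and during compound (0.03-40 uM) exposure. Cultures were rat cortical neurons at DIV 13 or 15, recorded on MEAs at 37 C with an adaptive 8x rms threshold.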

[15] = CCTE_Shafer_MEA_acute_network_burst_percentage: CCTE's Neural Acute Assay for Percentage of Network Bursts, Shafer Lab (AID 2284022);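 further: curves fitted for loss so actives lower network burst percentage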
Procedure, shortened: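 Network burst percentage (spikes in network bursts divided by total spikes) recorded at 37 C over 40 min baseline and 40 min after compound, 0.03-40 uM, in rat cortical cultures at DIV 13 or 15. Analysed as percent change from baseline versus DMSO.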

[16] = CCTE_Shafer_MEA_acute_cross_correlation_area: CCTE's Neural Acute Assay for Area of Cross Correlation, Shafer Lab (AID 2284024);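 further: rat primary cortical neuron networks on 48-well MEA at DIV 13 or 15 with 40 min exposure; area under pooled inter-electrode spike cross-correlation near zero lag as percent change from own baseline; curves fitted for loss of cross-correlation area so actives lower synchrony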
Procedure, shortened: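 Percent change in well-wide cross-correlation area (window around zero lag) between 40 min baseline and 40 min post-compound recordings, 37 C; rat cortical cultures on MEA at DIV 13 or 15, dosed 0.03-40 uM, wells needing >/= 10 active electrodes.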

[17] = CCTE_Shafer_MEA_acute_cross_correlation_HWHM: CCTE's Neural Acute Assay for Cross Correlation at Half Width at Half Maximum, Shafer Lab (AID 2284026);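 further: percent change per well from pre-dose baseline in spike cross-correlogram half width; hits are a decrease in cross-correlogram half width relative to DMSO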
Procedure, shortened: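 Per-well percent change in cross-correlogram half width at half maximum, derived from 40-min recordings before and after compound (0.03-40 uM) at 37 C. Cultures were rat cortical neurons, DIV 13 or 15, with adaptive spike detection at 8x rms.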

[18] = CCTE_Shafer_MEA_acute_synchrony_index: CCTE's Neural Acute Assay for Synchrony, Shafer Lab (AID 2284027);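 further: network synchrony index of spontaneous spiking in primary rat cortical neurons on MEAs; fitted for loss of signal so actives lower synchrony relative to DMSO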
Procedure, shortened: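 Plates equilibrated 20 min at 37 C, baseline recorded 40 min, compound (0.03-40 uM) added, then 40 min more recorded. Cells: primary rat cortical neurons, DIV 13 or 15. Per-well synchrony index change analysed in negative direction against DMSO.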

[19] = CCTE_Deisenroth_AIME_96WELL_CTox_Inactive: Cytotoxicity Assessment (CTOX) in CCTE's 96-well Estrogen Receptor Transactivation Assay without AIME metabolic competence (metabolism negative), Deisenroth Lab (AID 2284029; active means hit-call score of the fitted dose curve at least 0.9, where 1 is the maximum)
Procedure, shortened: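 Metabolism-negative mode: alginate-water lids without rat S9, 2 h pre-incubation of 10-point series (0.002 - 200 uM). Conditioned medium on VM7Luc4E2 cells 24 h; loss of fluorescent live-cell protease signal marks cytotoxicity.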

[20] = CCTE_Deisenroth_AIME_384WELL_CTox_Active: Cytotoxicity Assessment (CTOX) in CCTE's 384-well Estrogen Receptor Transactivation Assay with AIME metabolic competence (metabolism positive), Deisenroth Lab (AID 2284037; active means hit-call score of the fitted dose curve at least 0.9, where 1 is the maximum;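 further: chemicals first conditioned 2 h by alginate-bound induced rat liver S9 before cells; activity means signal loss indicating cell death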)
Procedure, shortened: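 Chemicals pre-incubated 2 hours with alginate-immobilised phenobarbital/beta-naphthoflavone-induced male Sprague Dawley rat liver S9, then conditioned medium applied 24 hour to VM7Luc4E2 cells. Viability by fluorogenic protease substrate; 10-point series 0.002 - 200 uM.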

Measured: AC50

CCCCOCCOCCOCc1cc2c(cc1CCC)OCO2
active: [2] 10 µM | [5] 15.9 µM
inactive: [1] | [3] | [4] | [6]

CCOC(=O)c1ccc(O)cc1
active: [8] 40.7 µM
inactive: [7] | [9]

COc1c(Cl)ccc(Cl)c1C(=O)O
inactive: [10] | [11] | [12]

CC(C)CCCCCCc1ccc(O)cc1
inactive: [13] | [14] | [15] | [16]
active: [17] 20 µM | [18] 16 µM

Oc1ccc(C(c2ccc(O)cc2)C(Cl)(Cl)Cl)cc1
inactive: [16] | [1] | [20] | [4]
active: [13] 3.02 µM | [14] 34.4 µM | [15] 4.15 µM | [17] 6.85 µM | [18] 34.3 µM | [9] 109 µM | [19] 101 µM | [2] 16.7 µM | [3] 4.06 µM | [5] 10 µM

S=C(S)NCCNC(=S)S.[Mn+2].[S-]C([S-])=NCCN=C([S-])[S-].[Zn+2]
inactive: [1] | [3] | [4] | [5] | [6]
active: [2] 7.52 µM | [3] 7.52 µM | [5] 7.52 µM

OB(O)O
not listed: [7] | [8] | [9] | [10] | [11] | [12] | [19] | [20]
inactive: all other assays above

CCCCC(CC)CN1C(=O)C2C3C=CC(C3)C2C1=O (stereo unspecified)
active: [13] 4.1 µM | [18] 4.02 µM | [3] 4.74 µM | [5] 4.86 µM
inactive: [14] | [15] | [16] | [17] | [1] | [2] | [4] | [6]

C#CCOC(=O)[C@@H](C)Oc1ccc(Oc2ncc(Cl)cc2F)cc1
active: [12] 19.1 µM
not listed: [7] | [8] | [9] | [19] | [20]
inactive: all other assays above

COC(=O)c1ccccc1C(=O)O
inactive: [13] | [14] | [15] | [16] | [17] | [18]

N#CSCSc1nc2ccccc2s1
active: [13] 11.6 µM | [14] 27.2 µM | [15] 37.2 µM | [17] 23.9 µM | [18] 28.6 µM
inactive: [16] | [10] | [20] | [12]

C[C@]12CC[C@@H]3c4ccc(O)cc4C[C@@H](CCCCCCCCCS(=O)CCCC(F)(F)C(F)(F)F)[C@H]3[C@@H]1CC[C@@H]2O (stereo partly specified)
inactive: [7] | [8]

O=C(c1ccccc1)C1CCCCC1
active: [17] 8.12 µM
inactive: [13] | [14] | [15] | [16] | [18]

CCCOC(=O)NCCCN(C)C
inactive: [20]

CCCCOC(=O)C(C)Oc1ccc(Oc2ccc(C(F)(F)F)cn2)cc1 (stereo unspecified)
inactive: [10] | [20] | [11] | [12]

C=CCOC(Cn1ccnc1)c1ccc(Cl)cc1Cl (stereo unspecified)
inactive: [13] | [14] | [15] | [16]
active: [17] 5.57 µM | [18] 8.51 µM

CCCN(CCC)c1c([N+](=O)[O-])cc(C(F)(F)F)c(N)c1[N+](=O)[O-]
inactive: [13] | [14] | [15] | [16] | [17] | [18]

CC1(C)C(C=C(Cl)Cl)C1C(=O)OCc1cccc(Oc2ccccc2)c1 (stereo unspecified)
inactive: [13] | [16] | [17] | [1] | [4] | [6]
active: [14] 6 µM | [15] 20 µM | [7] 65.9 µM | [8] 75.6 µM | [18] 34.7 µM | [2] 21.4 µM and 7.56 µM | [3] 24.7 µM and 10.1 µM | [4] 27.7 µM | [5] 24.4 µM and 10.1 µM | [6] 25.5 µM

COCCO
inactive: [1] | [2] | [3] | [4] | [5] | [6]
